# High-throughput results (PubChem BioAssay)
# Shown are actives, neighbours in structure and some others; about 6.5% of the full set was active somewhere.
# Marburg entry inh: blocks Marburg virus binding to or entry into cells; Potency, µM (top dose mostly 37.8 µM), for the others: at the top dose activity change, negative = inhibition, actives largely listed as inhibitors; hit rate 1.8% among 300,000; Marburg virus pseudotyped entry inhibition, cell reporter; AID 540276; calls by dose curve; tested in HEK293 cells; note: potency is the fitted concentration of half-maximal effect
# FMDV antiviral: foot and mouth disease virus antiviral activity | FMDV antiviral cell-based qHTS | Potency, µM (highest dose often 57.9 µM), without a hit: at the highest dose activity change, negative = inhibition, actives largely listed as inhibitors | hit rate 1.2% among 410,000; calls by dose curve; tested in HEK293T cells; note: read-out not given here; potency is the fitted concentration of half-maximal effect; nearly all actives have a fitted effect of over 45% in size
# HCMV inh: human cytomegalovirus inhibition; HFF cells, HCMV-luciferase reporter, 72 h; stronger effect = lower value; activity change, negative = inhibition, % at 57.5 µM; hit rate 4.5% among 410,000; in the data active = activity change below about -60%; inconclusive = no clear call, values can overlap the other calls; inactive = above about -39%
#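 Cell-based, HFFs, 1000 cells/well, 16 h 37C; cpds in DMSO + HCMV-luc, MOI 1 PFU/cell; 72 h 37C; OneGlo luminescence after 5 min RT; norm. to buffer vs Salinomycin 10uM.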
# VACV Venus inh: vaccinia inhibition (Venus reporter) | hit rate 0.46% among 330,000 | Potency, µM (series often up to 36.5 µM), inactives show at the highest dose activity change, negative = inhibition, usual class: inhibitors | Vaccinia virus Venus reporter expression, fluorescence; calls by dose curve; tested in A549 cells; note: potency is the fitted concentration of half-maximal effect; nearly all actives have a fitted effect of over 30% in size
# VACV mCherry inh: vaccinia inhibition (mCherry reporter); Vaccinia virus mCherry reporter infection, fluorescence; Potency, µM (highest dose often 36.5 µM), without a hit: at the highest dose activity change, negative = inhibition, most hits filed as inhibitors; hit rate 0.63% among 310,000; AID 720579; calls by dose curve; tested in A549 cells; note: potency is the fitted concentration of half-maximal effect; nearly all actives have a fitted effect of over 35% in size
# LASV entry inh: inhibitors of Lassa virus binding or cell entry. hit rate 1.2% among 300,000. Lassa virus pseudotype entry inhibition, cell reporter. Potency, µM (series often up to 37.9 µM), without a hit: at the highest dose activity change, negative = inhibition, actives largely listed as inhibitors. AID 540256; calls by dose curve; tested in HEK293 cells; note: potency is the fitted concentration of half-maximal effect; nearly all actives have a fitted effect of over 50% in size
# * hit, by the source's call; i = inactive; ? = inconclusive; · = no result given; + = active, no number; ! = not active in a repeat; [ ] = another dose, or the depositor's remark. % is set by controls: 0 for no effect and ±100 for the full control effect.
SMILES,Marburg entry inh,FMDV antiviral,HCMV inh,VACV Venus inh,VACV mCherry inh,LASV entry inh
Nc1c(C(=O)N/N=C/c2ccc(Cl)cc2)cnn1-c1ccccc1,-18.8%,16.0%,-4.8,-4.5%,-8.2%,?
c1ccc(-c2cc(-c3nnc4n3N=C(c3ccc5ccccc5c3)CS4)[nH]n2)cc1,?,?,-95.9*,?,?,-67.3%[14.3 µM]
CCOC(=O)[C@]12Cc3ccccc3[C@H]1N(Cc1ccccc1)C(=O)c1cc(F)c(F)cc12,·,25.1µM*,?,-12.9%,-14.6%,·
Cc1ccccc1C(=O)NC(C)c1nnc2n1CCN(Cc1ccnc3ccccc13)CC2 (centres undefined),·,4.9%,·,-2.0%,-13.9%,·
COC(=O)C1=C(c2ccc(-c3ccccc3)c(F)c2)C[C@@H]2CC[C@H]1N2C(=O)N1CCC(C)CC1,·,-6.5%,-25.7,?,-15.6%,·
COC(=O)c1cccc(N2C(=O)C[C@](Sc3ccc(OC)cc3)(C(=O)N(C)C)[C@H]2c2ccc(OC)cc2)c1,·,·,-23.4,·,·,·
CC(C)CC(=O)NC(NC(=S)Nc1ccccc1)C(Cl)(Cl)Cl (centres undefined),?,-4.4%,53.4,-16.6%,-25.3%,·
CCOC(=O)N1CCc2c(sc3c2C(=O)NC(c2ccccc2)N3)C1 (centres undefined),3.16µM*,?,·,-26.6%,·,?
C=C1C(=O)OC2CC3(C)OC3CCC(C)=CC(OC(C)=O)C12 (centres undefined),?,35.5µM*,0.0,?,-18.5%,?
Cc1cc(OC(C)C)nc(-c2ccccc2O)n1,6.1%,0.2%,-22.1,·,·,8.7%
COc1ccc(-n2sc3c(c2=S)-c2cc(OC)ccc2NC3(C)C)cc1,?,-10.2%,-68.0*,?,?,-18.6%
O=C(c1cc(-c2ccccc2)on1)N1CCOc2ccc(CN3CCN(c4ccccn4)CC3)cc2C1,·,-1.4%,·,-18.5%,i,·
Cc1oc(C(C)(C)C)cc1C(=O)NC(Cc1ccccc1)C(=O)O (centres undefined),?,8.6%,-77.2*,3.6%,-9.5%,?
CCN(CC)c1ccc(NC(=O)C(NS(=O)(=O)c2cccs2)C(C)C)c(C)c1 (centres undefined),-19.9%[46.1 µM],-8.5%,-3.5,0.9%,-9.4%,11.4%[46.1 µM]
CC1=C(C(=O)OC2CCCCC2)C(c2ccccc2)NC(=O)N1 (centres undefined),?,-21.1%,-30.0,-8.9%,i,?
CNC(=O)c1c(O)c2cccc3c2n(c1=O)CCC3,3.1%,-10.1%,-97.5*,-10.5%,-20.2%,?
COc1ccc(S(=O)(=O)NCc2nc(N3CCCC3)c3cccc(C)c3n2)cc1OC,·,-5.3%,·,7.8%,-9.1%,·
Cc1cc(Oc2ccccc2)nc(C#N)n1,·,·,·,-8.5%,i,·
Cc1cc2ncn(/N=C/c3ccc([N+](=O)[O-])s3)c2cc1C,?,-16.5%,-5.3,?,?,-6.0%
Cc1ccc(NS(=O)(=O)c2cccc3cccnc23)c(Cl)c1,·,13.9%,-25.9,·,·,·
CCN(CC)CCCNc1nc2ccccc2c2nc(-c3ccncc3)nn12,7.94µM*,-19.8%,?,11.2µM*,?,?
CC(C)c1ccc(CN2C(=O)C(n3ccc4ccccc43)c3ccccc32)cc1 (centres undefined),·,·,-12.1,·,·,·
COc1ccc(C2CC(=O)c3cc(-c4nc(-c5cccc(Cl)c5)cs4)c(=O)[nH]c3C2)cc1OC (centres undefined),-0.7%[46.1 µM],-22.6%,-10.2,14.5%,-0.4%,4.7%[46.1 µM]
Cc1ccc(CNC(=O)Cc2c(C)c3c(cc(C)c4c(C)coc43)oc2=O)cc1,0.6%[46.1 µM],14.5%,10.9,-9.1%,-6.9%,16.6%[46.1 µM]
CCc1ccc(/C=C2\SC(=S)N(CCCC(=O)N(CCO)c3ccccc3)C2=O)cc1,·,?,-97.7*,?,?,·
SMILES,Marburg entry inh,FMDV antiviral,HCMV inh,VACV Venus inh,VACV mCherry inh,LASV entry inh
CC1=C(C(=O)Nc2ccccc2)C(c2ccncc2)n2nnnc2N1 (centres undefined),?,-28.1%,-20.4,·,·,-2.0%
Cc1ccc(N/C(SCc2ccccc2C)=C(/C#N)C(=O)NCc2ccco2)cc1C,?,-26.7%,-18.3,·,·,?
Cc1cn2c(=O)cc(COc3cccc(NC(=O)c4ccccc4C)c3)nc2s1,-0.7%[46.1 µM],-13.5%,-68.7*,-4.1%,-10.5%,-1.2%[46.1 µM]
COc1ccc2cc(C(N)=O)c(=Nc3ccc(C)cc3)oc2c1,?,9.8%,-83.1*,-6.0%,-14.4%,?
Nc1nc(-c2cc(O)ccc2[N+](=O)[O-])cc(-c2ccccc2)c1[N+](=O)[O-],-7.0%[46.1 µM],-24.1%,-68.9*,-10.6%,-13.1%,-21.2%[46.1 µM]
Cc1cccc[n+]1CC(=O)c1ccc([N+](=O)[O-])cc1,10.1%[46.1 µM],-6.7%,-86.8*,-4.7%,-20.6%,2.9%[46.1 µM]
CC(C)(CNC(=O)c1cnn(-c2ncc3c(n2)-c2ccccc2CCC3)c1C1CC1)N1CCOCC1,·,-3.9%,·,-7.4%,-17.3%,·
CCOc1ccc(S(=O)(=O)N2CCN(C(=O)c3ccc(C)c(S(=O)(=O)N4CCOCC4)c3)CC2)cc1,?,?,-60.9*,-27.6%,?,?
CC(=O)Nc1ccccc1OCC(=O)c1cc(C)n(Cc2cccs2)c1C,?,?,-93.6*,·,·,-29.6%
O=S(=O)(c1ccc(F)cc1)N1CCN(c2nc(-c3cccs3)nc3ccccc23)CC1,·,·,·,-18.2%,-12.8%,·
CC1=Nc2cc(C(=O)NC3CCCCC3)ccc2Sc2ccc(Cl)cc21,·,-20.4%,-86.7*,-22.8%[7.34 µM],-26.7%[7.34 µM],3.98µM*
COc1ccccc1S(=O)(=O)Cc1ccc(C(=O)N2CCN(c3ccc(C)cc3)C(C)C2)o1 (centres undefined),5.8%,31.6µM*,-19.1,?,-18.2%,·
CC1CCC(C(C)C)C(P(=O)(c2ccccc2)c2ccccc2)C1 (centres undefined),·,-26.9%,·,·,·,·
O=C1C(=Cc2cccs2)Oc2ccccc21,12.3%[46.1 µM],45.0%,-69.4*,8.5%,-16.3%,?
COc1ccc(C(=O)Nc2ccc3ncccc3c2)cc1,?,-57.8%,-26.8,-10.2%,i,?
COc1ccc(CC(=O)Nc2nc(C)cs2)cc1OC,?,-3.9%,-69.9*,?,?,-1.1%
Cc1c(N=C2C=CC(=O)c3ccccc32)c(=O)n(-c2ccccc2)n1C,?,35.5µM*,-11.2,?,?,-1.6%
Cn1c(O)c(N=NC(=S)Nc2ccccc2F)c2cc(S(=O)(=O)N3CCOCC3)ccc21,?,?,-63.1*,-2.2%,-9.1%,?
COc1cc(CN2CCc3ccc(NC(=O)CCc4ccccc4OC)cc3C2)ccc1O,·,-0.7%,-10.2,·,·,·
COc1ccccc1N(CC(=O)NCCSCc1ccccc1)S(=O)(=O)c1ccc(C)cc1,?,35.5µM*,-63.1*!,?,?,?
c1ccc(C2CCC(N3CCN(c4ccccc4)CC3)CC2)cc1 (centres undefined),?,-16.4%,·,-6.2%,-24.1%,2.82µM*
